Results: the supplement of paper PMC6555819

Key:
Experiment in all cases: PBM binding z-score (relative to random genomic background probes); higher = stronger binding; sequences stand for … in GC…GCGATTGACAGCGTAGAATGAAGG
[1] = tested on: FXR:RXRa (NR concentration 270 nM, RXRa partner concentration 90 nM)
How it was run: (§1)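 Antibodies against each partner of ligand-free nuclear receptor dimers (one per run) detected binding on custom Agilent 4×180K protein-binding microarrays after 1 h incubation. The double-stranded probes had 34-nt variable regions carrying direct-repeat seeds, single-nucleotide variants, half-site ablations and random human genomic background sequences. Binding z-scores, from regression-normalized fluorescence, use the random background probes as reference.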

[2] = tested on: LXRa:RXRa (NR concentration 270 nM, RXRa partner concentration 90 nM)
How it was run: as §1

[3] = tested on: LXRa homodimer (NR concentration 270 nM)
How it was run: as §1

[4] = tested on: LXRb:RXRa (NR concentration 270 nM, RXRa partner concentration 90 nM)
How it was run: as §1

[5] = tested on: LXRb homodimer (NR concentration 270 nM)
How it was run: as §1

[6] = tested on: PPARa:RXRa (NR concentration 270 nM, RXRa partner concentration 90 nM)
How it was run: as §1

[7] = tested on: PPARg:RXRa (NR concentration 180 nM, RXRa partner concentration 90 nM)
How it was run: as §1

[8] = tested on: PPARg:RXRa 270nM:90nM, anti-RXR (NR concentration 270 nM, RXRa partner concentration 90 nM)
How it was run: as §1

[9] = tested on: PPARg:RXRa 30nM:10nM, anti-RXR (NR concentration 30 nM, RXRa partner concentration 10 nM)
How it was run: as §1

[10] = tested on: PPARg:RXRa 90nM:30nM, anti-RXR (NR concentration 90 nM, RXRa partner concentration 30 nM)
How it was run: as §1

Sequence | PBM binding z-score [1] | PBM binding z-score [2] | PBM binding z-score [3] | PBM binding z-score [4] | PBM binding z-score [5] | PBM binding z-score [6] | PBM binding z-score [7] | PBM binding z-score [8] | PBM binding z-score [9] | PBM binding z-score [10]
AGTCAAAGTTCACTAGGTAACATAAGATTCAGCT | 4.79 | 5.28 | 3.12 | 3.27 | 1.4 | 4.86 | 7.49 | 6.62 | 3.82 | 5.79
TAGCCTTGGTCAGATCGGGCCAGTATACGCTATA | -0.504 | -0.892 | -0.925 | -0.995 | -0.904 | -0.565 | -0.0905 | -0.29 | -0.644 | -0.566
ATACCAAGGTGAACGTGAGGTCGTTGATACTAAC | 3.12 | 3.08 | 1.29 | 2.47 | -0.133 | 2.87 | 2.13 | 1.87 | 0.56 | 1.48
ACTATTAGTTGACTTAGGGCAACGGATACGACGC | 0.165 | 0.158 | 0.172 | -0.137 | 0.447 | -0.22 | 0.94 | 0.192 | 0.24 | 0.227
TCATATAAGTAAAAGGTGAAAGTCGGTGTGGTAA | 1.04 | 1.71 | 0.168 | 1.8 | 0.141 | 3.59 | 3.78 | 5.58 | 5.48 | 6.35
TAGCCTAGGCCATTGGGCCAGTATAGTACGCATC | -0.681 | -0.881 | -0.612 | -0.883 | -1.27 | -1.09 | 0.237 | -0.512 | -0.597 | -0.438
GTAACGAGGGCATTCGAGTTGATAGCATGGCGAT | 1.83 | 1.91 | -0.134 | 0.286 | -0.321 | 1.72 | 1.12 | 0.912 | 0.115 | 0.712
GCAGACAGGTGAAACGCAGGAAACTCAGGGTGGC | -0.517 | -0.226 | -0.695 | -0.346 | -1.08 | 0.952 | 0.592 | -0.351 | -0.59 | -0.582
TAGCCTAGGTCAGAGCGGGCCAGTATACGCTATA | 1.24 | 0.815 | -0.692 | 0.501 | -1.17 | 1.42 | 0.573 | 0.718 | -0.359 | 0.201
TCATATAGGTAATACAGGGGAAAGTCGGCATCTA | 1.29 | 1.31 | 0.263 | 1.21 | 0.513 | 1.55 | 1.01 | 2.49 | 4.47 | 3.25
CGCCAAAGTTCAAGGTAACGTAACAGAAAGCAGC | 6.49 | 5.62 | 3.2 | 3.55 | 0.961 | 5.17 | 4 | 4.83 | 1.8 | 3.27
CCGACTGCGGCAAAGGTTACCATACTCAGTACGA | 0.819 | 1.26 | 0.087 | 1.73 | -0.464 | 2.59 | 2.8 | 4.2 | 2.28 | 4.38
TCATATAGGTACAGGTGAAAGTCGAACGATATGA | 0.652 | 0.533 | -0.0804 | 0.777 | -0.304 | 1.62 | 1.23 | 2.41 | 3.76 | 2.76
CCAGACAGGTGAGAAGGTAGCTCAGCCTCGATTA | -0.337 | -0.342 | -0.166 | -0.33 | -0.763 | 0.0761 | 0.0523 | 0.0588 | -0.801 | -0.121
CCTACTGGGCCATCAGGTCATTGATATCAACGTT | 1.4 | 1.19 | 1.28 | 1.56 | -0.271 | 2.79 | 2.68 | 3.7 | 1.46 | 3.18
ATCTCTAGGTAAATATAGTTCAGTGAATGCAAAT | 0.614 | 5.89 | 1.51 | 2.5 | 1.12 | 0.691 | 1.16 | 0.903 | 1.13 | 1.05
ACTCGGAGGCCAAAGGTCAGAGCTACGCCAGTGA | 4.88 | 4.5 | 1.02 | 3.69 | 0.134 | 5.63 | 8.85 | 7.98 | 6.53 | 8.9
ACAGACAGGAGAGTGAAGGTAACTCAGCTGGACG | 0.399 | -0.127 | -0.128 | 0.0952 | 0.885 | 0.0627 | 0.928 | 0.616 | 0.213 | 0.343
GGAACGAGGGCAAATTTGATAGCATCTGTCGACG | 0.712 | 0.506 | -0.407 | 0.682 | 0.0825 | 1.51 | 1.19 | 1.13 | -0.00323 | 0.82
TTACCAAGGTGAAAAGTCGTTGATGCACGCCTTG | 0.666 | 0.719 | -0.432 | 0.311 | -0.57 | 2.25 | 2.75 | 4.56 | 2.5 | 4.19
ATATGCAGGTTAAGGGTCATTCAGGTTGGTTCGC | 5.08 | 4.8 | 3.05 | 4.56 | 1.17 | 5.84 | 9.18 | 7.85 | 8.36 | 8.7
GGAACGAGGGCATCCGAGTTGATAGCATGGCGAT | 1.24 | 0.897 | -0.543 | -0.129 | -0.874 | 1.53 | 1.15 | 0.688 | -0.271 | -0.0258

Sequence | PBM binding z-score [1] | PBM binding z-score [2] | PBM binding z-score [3] | PBM binding z-score [4] | PBM binding z-score [5] | PBM binding z-score [6] | PBM binding z-score [7] | PBM binding z-score [8] | PBM binding z-score [9] | PBM binding z-score [10]
CCTTACGGGTCACTGCCAGGTTATAGCATTTGGA | 5.22 | 3.93 | 0.268 | 3.17 | 0.0184 | 4.86 | 4.05 | 4.26 | 1.23 | 2.88
TAGCCTAGGTCATGGGCCGGTATACCACGCGAAC | 4.76 | 3.42 | 0.261 | 2.72 | 0.0172 | 4.23 | 3.35 | 3.56 | 0.856 | 2.46
CCGAGTTGGTCAGGAGGTCACACACCGGATATGA | 3.49 | 3.18 | 1.86 | 2.93 | -0.213 | 4.03 | 2.62 | 3.24 | 0.983 | 2.36
TCATATAGGTACTACAGGTGAAAGTCGGCATCTA | 0.842 | 1.92 | 0.924 | 1.03 | 0.0353 | 1.4 | 0.768 | 2.18 | 3.93 | 2.89
ATCGAAATGTCGAGGTGAGTATAGAGAAAGGGAA | 0.0498 | -0.124 | -0.716 | -0.253 | -0.363 | 0.204 | 0.315 | 0.0336 | 0.162 | 0.363
CCTAGTTGGTCACGGTCACACACGCTATAGGTAC | 0.611 | 0.906 | 1.21 | 0.81 | 0.982 | 0.843 | 1.61 | 1.34 | 0.766 | 0.795
CCTCGGAGGACAACAGGAGGTCAGAGATGCCAGA | 1.06 | 1.85 | 2.02 | 1.36 | -0.479 | 2.08 | 0.895 | 0.272 | -0.499 | -0.289
TCGGCTAGGTCAACGATGGTCAGCTAATCTGCTA | 3.23 | 2.31 | -0.307 | 1.72 | -0.717 | 3.14 | 1.75 | 2.37 | 1.62 | 2.03
CCGAGAAGGTTATGGGGCATTCAGGCAACGGTGA | 1.63 | 1.52 | 0.000193 | 1.24 | -0.242 | 2.89 | 1.15 | 1.75 | -0.0865 | 0.883
TCCAGTTGGTCAAAGGTCACACACTCGAAATGCG | 6.2 | 5.79 | 3.85 | 5.42 | 1.6 | 6.51 | 11 | 9.65 | 9.86 | 10.3
CCTGCTAGGTCAGGGTCAGCTAATCTACAGTATG | 3.6 | 2.42 | -0.231 | 2.55 | -0.944 | 3.92 | 2.82 | 3 | 0.682 | 1.83
TATACAGGGTCAAACGCCAGAGTACGAATGTCGA | 7.58 | 6.35 | 3.43 | 5.2 | 3.15 | 6.3 | 7.33 | 6.79 | 3.84 | 5.94
CCTACTGGGCCACGAAACGTCATTGATTCAGTGA | -0.574 | -0.675 | -0.582 | -0.896 | -0.886 | 0.486 | 1.59 | 1.19 | -0.214 | 0.157
CTCGAAATGTCGGTTGAGGTGAGTATACGGATAA | 0.47 | -0.279 | -0.308 | -0.214 | 0.0912 | 0.0141 | 0.0414 | 0.218 | 0.0305 | -0.0265
TCATATAGGTAAATGCTAGGTGAAAGTCCGATCT | 1.23 | 1.02 | 0.256 | 0.834 | -0.0467 | 1.43 | 1.09 | 2.44 | 3.65 | 3.19
TCATATAGGTAAATGCTAGGTGAAATTCCGATCT | 0.456 | 0.522 | -0.0474 | 0.729 | 0.187 | 1.17 | 0.929 | 2.31 | 3.86 | 3.3
GTACCAAGGTGAAGAGGTCGTTGATGAGTAGGCG | 1.67 | 1.32 | 0.0368 | 1.13 | -0.425 | 3 | 1.95 | 2.49 | 0.544 | 1.72
ATACCAAGGTGATCGTGAGGTCGTAGATACTAAC | 1.57 | 1.07 | 0.236 | 0.929 | -0.173 | 1.73 | 0.732 | 0.484 | -0.23 | -0.092
ACTATTAGTTGACTTAGGGCAACCCATACGACGC | 0.287 | 0.126 | 0.344 | 0.24 | 0.53 | 0.137 | 1.03 | 0.234 | 0.457 | 0.203
TTATATAGGTAAAAGGTGAAAGTCGGTGTGGTAA | 2.14 | 1.87 | 0.372 | 2.02 | -0.0123 | 6.3 | 10.6 | 9.28 | 9.36 | 10.3
TATACAGGGTCAAAGGCCAGAGCACGAATGTCGA | 6.57 | 6.15 | 1.83 | 4.68 | 2.53 | 5.83 | 7.89 | 7.51 | 5.16 | 7.77
ATCTCTAGGTAACCAAGTTCAGAGAATGCCGAAC | 0.204 | 0.722 | 0.915 | 0.628 | 0.739 | 1.2 | 0.721 | 0.986 | -0.0566 | 0.52
